Reference: PubChem BioAssay (NCATS)
Inconclusive results are not listed. Where a call stands in place of a potency, no number is given. Activity calls are given as the source filed them. Unless noted, the call rests on the fitted dose curve; in most records, active means well fitted curve in the direction sought with a large enough effect; inconclusive means small, poorly fitted or top-dose-only effect, or another doubt; inactive means no such curve, though single readings can be large; an effect the other way counts as inactive or inconclusive.

Columns and labels:
[1] = target: Cytochrome P450 3A4 (Homo sapiens) (UniProt P08684); experiment: qHTS Assay for Inhibitors and Substrates of Cytochrome P450 3A4 (AID 884); further: nearly all actives have a fitted effect of over 50% in size; further: potency means the concentration at half of the fitted maximal effect
Cytochrome P450 3A4 (Homo sapiens), sequence (P08684 whole entry, looked up): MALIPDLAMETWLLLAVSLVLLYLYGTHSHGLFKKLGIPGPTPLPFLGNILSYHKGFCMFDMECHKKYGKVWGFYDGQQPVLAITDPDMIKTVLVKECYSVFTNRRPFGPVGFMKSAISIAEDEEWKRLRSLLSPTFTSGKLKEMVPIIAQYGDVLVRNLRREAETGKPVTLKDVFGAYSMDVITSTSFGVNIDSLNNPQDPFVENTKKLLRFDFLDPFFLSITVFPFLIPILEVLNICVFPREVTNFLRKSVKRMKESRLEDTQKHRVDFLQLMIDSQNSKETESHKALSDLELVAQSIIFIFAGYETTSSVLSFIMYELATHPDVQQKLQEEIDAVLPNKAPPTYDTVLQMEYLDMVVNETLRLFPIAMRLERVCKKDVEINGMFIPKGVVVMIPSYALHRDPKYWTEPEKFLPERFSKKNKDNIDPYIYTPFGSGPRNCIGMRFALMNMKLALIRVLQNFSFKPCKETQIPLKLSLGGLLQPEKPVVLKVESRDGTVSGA
Procedure, shortened: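 Luminescent readout of luciferin produced by CYP3A4 (20 nM) dealkylation of Luciferin-PPXE, 25 uM (its KM). NADPH-driven reaction ran 60 min at RT after 10 min compound preincubation; data scaled to 57 uM ketoconazole as 100% inhibition.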

[2] = target: Cytochrome P450 3A4 (Homo sapiens) (UniProt P08684); experiment: qHTS Assay for Activators of Cytochrome P450 3A4 (AID 885); further: nearly all actives have a fitted effect of over 65% in size
Procedure, shortened: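 Using 20nM recombinant human CYP3A4 in potassium phosphate (200mM), substrate Luciferin-PPXE at 25uM, luminescent luciferin detection followed a 60-min RT NADPH reaction; data scaled to 57 uM ketoconazole.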

[3] = Confirmation and Secondary Assay for Modulators of Hemoglobin Beta Chain Splicing at IVS2 654 locus (AID 910);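 further: HeLa cells stably carrying EGFP split by mutant beta-globin IVS2-654 intron; per-well total GFP intensity by laser scanning cytometry after 2-day treatment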
Procedure, shortened: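 Readout: per-well total peak green fluorescence (488 nm ex, 500–520 nm em) from objects 5–250 µm, reflecting correct splicing of an EGFP-654 reporter. Compounds were applied for 2 days at 37 °C to overnight-plated HeLa EGFP-654 cells; controls were DMSO and 500 nM IVS2-654 PNA.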

[4] = Confirmation and Secondary Assay for Modulators of Hemoglobin Beta Chain Splicing at IVS2 705 locus (AID 930);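 further: HeLa cells stably expressing the EGFP-705 splicing reporter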
Procedure, shortened: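 HeLa cells stably carrying EGFP interrupted by mutant beta-globin IVS2-705 intron (CMV-driven) were seeded at 500 cells/well, treated next day with compound for 2 days at 37C; corrected splicing restores EGFP, read as total peak GFP intensity per well.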

[5] = qHTS Assay for Lipid Storage Modulators (AID 1519; calls by dose curve); settings: Drosophila S3 cells, BODIPY lipid droplet/cell ratio, laser cytometry, cells loaded with oleic acid; for activity change, negative = inhibition: at 57.5 µM (top of the series)
Procedure, shortened: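 Cells seeded at 5,000 per well were treated with compounds over a concentration series and loaded with oleic acid (400 uM, as added). Lipid droplet fluorescence (488 nm excitation, 500-530 nm channel) was read by laser-scanning cytometry and normalized to 20 uM Triacsin C.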

[6] = target: Ubiquitin carboxyl-terminal hydrolase 1 (Homo sapiens) (UniProt O94782); experiment: Inhibitors of USP1/UAF1: Pilot qHTS (AID 504865); further: nearly all actives have a fitted effect of over 35% in size; further: potency means the concentration at half of the fitted maximal effect;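 on activity change, negative = inhibition: rhodamine fluorescence freed from ubiquitin-rhodamine substrate followed over time; top concentration of the series differs between compounds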
Ubiquitin carboxyl-terminal hydrolase 1 (Homo sapiens), sequence (O94782 whole entry, looked up): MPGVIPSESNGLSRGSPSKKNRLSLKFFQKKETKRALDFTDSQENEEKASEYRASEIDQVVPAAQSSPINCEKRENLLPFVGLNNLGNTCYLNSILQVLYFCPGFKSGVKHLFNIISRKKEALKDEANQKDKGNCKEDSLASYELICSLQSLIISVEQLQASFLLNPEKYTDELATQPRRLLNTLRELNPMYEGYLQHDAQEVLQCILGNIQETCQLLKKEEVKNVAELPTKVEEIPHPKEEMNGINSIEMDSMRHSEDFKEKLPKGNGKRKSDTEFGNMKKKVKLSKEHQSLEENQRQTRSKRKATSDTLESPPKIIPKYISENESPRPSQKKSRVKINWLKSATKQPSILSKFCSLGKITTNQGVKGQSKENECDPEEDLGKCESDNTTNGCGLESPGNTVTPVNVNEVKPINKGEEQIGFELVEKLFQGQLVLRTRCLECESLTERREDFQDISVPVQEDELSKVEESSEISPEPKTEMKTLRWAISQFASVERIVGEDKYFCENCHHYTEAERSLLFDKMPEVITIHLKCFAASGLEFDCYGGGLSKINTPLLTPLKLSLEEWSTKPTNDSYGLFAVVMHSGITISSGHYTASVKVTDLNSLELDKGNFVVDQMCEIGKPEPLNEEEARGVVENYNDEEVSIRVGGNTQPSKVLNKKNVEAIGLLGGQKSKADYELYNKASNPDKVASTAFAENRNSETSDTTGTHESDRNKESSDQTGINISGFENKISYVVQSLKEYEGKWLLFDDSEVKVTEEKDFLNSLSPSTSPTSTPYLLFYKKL
Procedure, shortened: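 Kinetic fluorescence assay: 1nM USP1/UAF1, 15 min compound preincubation, then 150nM Ub-Rho; 480/540 nm.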

[7] = target: Peroxisome proliferator-activated receptor alpha (Homo sapiens) (UniProt Q07869); experiment: qHTS assay for small molecule agonists of the peroxisome proliferator-activated receptor alpha (PPARalpha) signaling pathway (AID 651778); settings: PathHunter PPARalpha complementation, chemiluminescence, 6 h; stronger effect = higher value
Peroxisome proliferator-activated receptor alpha (Homo sapiens), sequence (Q07869 whole entry, looked up): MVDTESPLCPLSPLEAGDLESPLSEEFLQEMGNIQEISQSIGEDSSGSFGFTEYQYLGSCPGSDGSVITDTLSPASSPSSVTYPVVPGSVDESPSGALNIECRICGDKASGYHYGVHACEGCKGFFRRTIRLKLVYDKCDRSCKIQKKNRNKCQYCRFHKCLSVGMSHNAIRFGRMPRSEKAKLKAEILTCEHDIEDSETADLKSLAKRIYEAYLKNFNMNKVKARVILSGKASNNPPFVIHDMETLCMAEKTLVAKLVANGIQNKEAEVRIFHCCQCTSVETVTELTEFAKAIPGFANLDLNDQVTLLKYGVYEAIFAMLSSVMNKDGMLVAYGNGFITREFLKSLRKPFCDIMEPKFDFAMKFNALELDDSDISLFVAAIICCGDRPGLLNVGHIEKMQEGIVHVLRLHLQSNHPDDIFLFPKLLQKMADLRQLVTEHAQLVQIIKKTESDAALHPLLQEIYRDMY
Procedure, shortened: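 Chemiluminescence from complemented enzyme reported PPARalpha activation in cells after 6 hr of compound treatment at 37 C. The detection reagent was incubated for 60 min at room temperature, and compounds were scored as agonists.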

[8] = qHTS assay for cell viability of HEK293 cells (AID 743288); settings: ATP luminescence (CellTiter-Glo), 18 h; max response: stronger effect = lower value; further: nearly all actives have a fitted effect of over 50% in size
Procedure, shortened: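 Quantitative high-throughput screen: compounds were pinned onto parental HEK293 cells (2,000 per well) after a minimum 5 h settling at 37 C, incubated 18 h at 37 C, and intracellular ATP measured by luciferase luminescence.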

[9] = measured here: cell count channel max response
[10] = measured here: lipid channel max response

Cc1[nH]c2ccccc2c1CN(C)C
Potency [1]: 12.6 µM (active)
Potency [2]: inactive
Potency [3]: inactive
Potency [4]: inactive
activity change, negative = inhibition [5]: 11.5% (inactive)
max response [5, 9]: 9.14%
max response [5, 10]: 21.3%
Potency [6]: inactive

CC(C)Nc1nc(Cl)nc(NC(C)C)n1
Potency [1]: inactive
Potency [3]: inactive
activity change, negative = inhibition [5]: 3.35% (inactive)
max response [5, 9]: 5.6%
max response [5, 10]: 10.8%
Potency [6]: inactive
max response [7]: -0.58% (inactive)
max response [8]: -5.95% (inactive)

CNC(=O)Oc1cccc2c1OC(C)(C)C2
Potency [1]: inactive
Potency [3]: inactive
activity change, negative = inhibition [5]: 4.9% (inactive)
max response [5, 9]: 5.85%
max response [5, 10]: 6.59%
Potency [6]: inactive

C[C@@]12CCC(=O)C[C@@H]1CC[C@@H]1[C@@H]2CC[C@]2(C)C(=O)CC[C@@H]12
Potency [1]: inactive
Potency [3]: inactive
Potency [4]: inactive
activity change, negative = inhibition [5]: 6.14% (inactive)
max response [5, 9]: 2.79%
max response [5, 10]: 10.6%
Potency [6]: inactive

C[C@@]12CCC(O)C[C@H]1CCC1C2CC[C@]2(C)C(=O)CCC12 (stereo partly drawn)
Potency [2]: inactive
Potency [3]: inactive
Potency [4]: inactive
activity change, negative = inhibition [5]: 1.65% (inactive)
max response [5, 9]: 7%
max response [5, 10]: 9.46%
Potency [6]: inactive

CC1=C2C3OC(=O)C(C)C3CC[C@@]2(C)C=CC1=O (stereo partly drawn)
Potency [2]: inactive
Potency [3]: inactive
Potency [4]: inactive
activity change, negative = inhibition [5]: 1.14% (inactive)
max response [5, 9]: 15.1%
max response [5, 10]: 16.8%
Potency [6]: inactive

CCC12C=CCN3CCC4(c5ccc(OC)cc5N(C)C4[C@@](O)(C(=O)OC)C1OC(C)=O)C32 (stereo partly drawn)
Potency [2]: inactive
Potency [3]: inactive
activity change, negative = inhibition [5]: 1.88% (inactive)
max response [5, 9]: 13.3%
max response [5, 10]: 25%
Potency [6]: inactive

CC1(C)C(O)CC(O)[C@]2(C)C1CC(O)[C@]1(C)C2CC[C@@]2(C)C(c3ccoc3)CC3OC312 (stereo partly drawn)
Potency [2]: inactive
Potency [3]: inactive
Potency [4]: inactive
activity change, negative = inhibition [5]: -10.5% (inactive)
max response [5, 9]: -11.5%
max response [5, 10]: -19.8%
Potency [6]: inactive

CC1C(=O)OC2CCN3CC=C(COC(=O)[C@](C)(O)[C@]1(C)O)C23 (stereo partly drawn)
Potency [1]: inactive
Potency [4]: inactive
activity change, negative = inhibition [5]: 5.81% (inactive)
max response [5, 9]: -2.74%
max response [5, 10]: 4.32%
Potency [6]: inactive

COc1cc2c(c(OC)c1OC)-c1ccc(O)c(=O)cc1C(NC(C)=O)CC2 (stereo not drawn)
Potency [1]: inactive
Potency [4]: inactive
activity change, negative = inhibition [5]: 7.7% (inactive)
max response [5, 9]: 16.6%
max response [5, 10]: 36.3%
Potency [6]: inactive

CC1O[C@@H](OC2CC(O)[C@@]3(CO)C4C(O)C[C@@]5(C)C(C6=CC(=O)OC6)CC[C@]5(O)C4CC[C@]3(O)C2)C(O)C(O)C1O (stereo partly drawn)
Potency [1]: inactive
Potency [3]: inactive
Potency [4]: inactive
activity change, negative = inhibition [5]: 3.6% (inactive)
max response [5, 9]: 6.17%
max response [5, 10]: 13.6%
Potency [6]: inactive

O=C1CCCC2C3CC(CN12)C1CCCCN1C3 (stereo not drawn)
Potency [1]: inactive
Potency [3]: inactive
Potency [4]: inactive
activity change, negative = inhibition [5]: 6.45% (inactive)
max response [5, 9]: 7.08%
max response [5, 10]: 15%
Potency [6]: inactive

N#CC(O[C@@H]1OC(COC2OC(CO)C(O)C(O)[C@@H]2O)C(O)C(O)C1O)c1ccccc1 (stereo partly drawn)
Potency [1]: inactive
Potency [4]: inactive
activity change, negative = inhibition [5]: 2.68% (inactive)
max response [5, 9]: -0.407%
max response [5, 10]: 5.27%
Potency [6]: inactive

CCCCC/C=C\C/C=C\C/C=C\C/C=C\CCCC(=O)O
Potency [2]: inactive
activity change, negative = inhibition [5]: -9.9% (inactive)
max response [5, 9]: 20.2%
max response [5, 10]: 8.84%
Potency [6]: 50.1 µM (active)

COc1cc(C2c3cc4c(c(O)c3CC3COC(=O)C32)OCO4)cc(OC)c1OC (stereo not drawn)
Potency [2]: inactive
Potency [3]: inactive
Potency [4]: inactive
activity change, negative = inhibition [5]: 3.6% (inactive)
max response [5, 9]: 11.9%
max response [5, 10]: 14.5%
Potency [6]: inactive

CC1(C)C(O)CC(=O)[C@]2(C)C1CC(=O)[C@]1(C)C2CC[C@@]2(C)C(c3ccoc3)OC(=O)C3O[C@@]321 (stereo partly drawn)
Potency [2]: inactive
Potency [3]: inactive
Potency [4]: inactive
activity change, negative = inhibition [5]: -3.35% (inactive)
max response [5, 9]: 16.1%
max response [5, 10]: 14.7%
Potency [6]: inactive

CC(=O)OC1CC[C@]2(C)C(CCC3C2CC[C@]2(C)C(C4=CC(=O)OC4)C(OC(C)=O)CC32O)C1 (stereo partly drawn)
Potency [1]: inactive
Potency [4]: inactive
activity change, negative = inhibition [5]: 6.45% (inactive)
max response [5, 9]: 1.24%
max response [5, 10]: 14.6%
Potency [6]: inactive

CCC(N)C(O)c1ccc(O)c(O)c1 (stereo not drawn)
Potency [1]: inactive
Potency [4]: inactive
activity change, negative = inhibition [5]: 5.92% (inactive)
max response [5, 9]: 7.01%
max response [5, 10]: 16.7%
Potency [6]: inactive

NCC(=O)c1ccccc1
Potency [2]: inactive
Potency [3]: inactive
activity change, negative = inhibition [5]: 8.66% (inactive)
max response [5, 9]: 23.8%
max response [5, 10]: 35.4%
Potency [6]: inactive

CC1CC[C@]2(NC1)OC1CC3C4CC=C5CC(O)CC[C@@]5(C)C4CC[C@]3(C)C1C2C (stereo partly drawn)
Potency [1]: inactive
Potency [4]: inactive
activity change, negative = inhibition [5]: 2.46% (inactive)
max response [5, 9]: 14.9%
max response [5, 10]: 22.2%
Potency [6]: inactive

N#C/C(=C\c1ccc(O)cc1)C(=O)O
Potency [2]: inactive
Potency [3]: inactive
Potency [4]: inactive
activity change, negative = inhibition [5]: 4.55% (inactive)
max response [5, 9]: 8.92%
max response [5, 10]: 15.9%
Potency [6]: inactive

CN1CCCCC1c1ccc(-c2cccnc2)nc1 (stereo not drawn)
Potency [2]: inactive
Potency [3]: inactive
Potency [4]: inactive
activity change, negative = inhibition [5]: 6.38% (inactive)
max response [5, 9]: 12.4%
max response [5, 10]: 21.9%
Potency [6]: inactive

CC(=O)OC1CC(OC(C)=O)[C@]2(C)C(CC(OC(C)=O)[C@]3(C)C2CC[C@@]2(C)C(c4ccoc4)C[C@H]4O[C@]432)C1(C)C (stereo partly drawn)
Potency [1]: inactive
Potency [4]: inactive
activity change, negative = inhibition [5]: 6.91% (inactive)
max response [5, 9]: 9.38%
max response [5, 10]: 19.4%
Potency [6]: inactive

CC1C(=O)OC2C1CC[C@@]1(C)C=CC(=O)[C@@]3(C)O[C@@]213 (stereo partly drawn)
Potency [2]: inactive
Potency [3]: inactive
Potency [4]: inactive
activity change, negative = inhibition [5]: 3.63% (inactive)
max response [5, 9]: -6.2%
max response [5, 10]: 2.49%
Potency [6]: inactive
